Screens: PubChem, several laboratories
PostGolgi ctrl = growth of the yeast control strain, post-Golgi counter-screen | efflux-deficient yeast background strain, growth absorbance A615, 16 h | inhibition, % at 10 µM | 5% of 98,000 active | AID 738
Pyk2 oligo antag = Pyk2 (human) oligomerization antagonism | AID 1347419 | 0.83% of 99,000 active | z-score (the deposit names both 25 µM and 10 µM) | Q293 cells, Pyk2 FERM NanoBiT luminescence; hits give low values | Q14289;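 active means Z-score of -3 or lower, scaled per plate to the spread of control and sample wells; inactive means z-score above -3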;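 further: negative z-score means lost luminescence so less FERM oligomerization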
Cav3 T inh = blocks human Cav3.2 T-type calcium channel; O95180; Cav3.2-expressing cells, Fluo-4 calcium fluorescence FDSS; hits give low values; B-score at 10 µM; 4% of 100,000 active; AID 449739;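 active means single-dose well whose peak fluorescence ratio is a statistical outlier from its plate by either plate-standardised score or position-corrected B-score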
PostGolgi yeast = growth inhibition of a yeast mutant, post-Golgi transport screen; inhibition, % at 10 µM; post-Golgi transport phenotypic cell assay; 0.9% of 98,000 active;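 further: yeast cells grown in 1536-well plates; yeast grown about 18 h at 30C before absorbance read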
A number is an active result; . = inactive; / = not tested or not shown. A selection: hits, their analogues and other compounds. The true share with any hit is near 8%. Unless noted, no stated cut-off is given here; in the data, active means inhibition above about 30%; inactive means the rest.

SMILES | PostGolgi ctrl | Pyk2 oligo antag | Cav3 T inh | PostGolgi yeast
COc1ccccc1-c1noc(-c2ccccc2C(=O)Nc2ccccc2)n1 | . | . | . | .
CCOc1cccc(C(=O)Nc2ccc(N(CC)CC)cc2)c1 | . | . | / | .
CC(C)OC(=O)c1ccc(NC(=O)Cn2c(-c3nonc3N)nc3ccccc32)cc1 | / | -4.2 | . | /
CN(CCOc1ccccc1)c1ccc(S(=O)(=O)N2CCCCC2)cn1 | . | . | -7.6 | .
CC1CCCC(C)N1c1nnc(NC(=O)c2cc(-c3ccc(Br)cc3)on2)s1 (stereo not given) | 31 | / | / | .
CCOc1cc(CNCCO)cc(Br)c1OCc1ccccc1Cl | . | . | . | .
CCN1CCN(CCCNC(=O)C2c3ccccc3C(=O)N(C)C2c2ccc(OC)cc2)CC1 (stereo not given) | . | . | -5.6 | .
CCOC(=O)N1CCC(N2Cc3cccc(C(=O)Nc4ccc(F)cc4)c3C2=O)CC1 | . | . | . | .
COc1cc(CNCCO)cc(Br)c1OCc1cccs1 | . | . | . | .
Nc1nc2ccccc2nc1N | . | . | . | .
CCN(CC)c1ccc(C2N(C(=O)N3CCOCC3)CCN2S(=O)(=O)c2ccc(C)cc2)cc1 (stereo not given) | . | . | -4.1 | .
N#C/C(=C/c1ccc2c(c1)OCO2)C(=O)NCCc1c[nH]c2ccccc12 | 36 | . | . | .
O=C(CN1CCOCC1)Nc1cccc(Cl)c1Cl | . | . | . | .
CCCCCn1c(SCc2cccc(C)c2)nc2c1c(=O)[nH]c(=O)n2C | / | / | . | /
O=C(N/N=C/c1cccc(F)c1)c1csc2c1CCCC2 | 50 | . | / | .
CCCOc1ccc(N2C(=O)CC(N(CCc3ccc(OC)cc3)C(=O)c3cccc(F)c3)C2=O)cc1 (stereo not given) | . | . | -4.6 | .
Cc1ccc(S(=O)(=O)Cc2cccc(C(=O)N3CCOCC3)c2)cc1 | . | . | . | .
CCOC(=O)N1CCC(NC(=O)c2cccc3c2C(=O)N(c2ccc(OC)cc2)C3)CC1 | 38 | / | . | .
CC[C@@H](C)CN1C(=O)N[C@@H](c2ccccc2)C(C(C)=O)=C1C | / | / | . | /
Cc1ccc2nc(-c3ccc(NS(C)(=O)=O)cc3)cc(-c3ccccc3)c2c1 | 57.9 | . | . | .
CCc1cccc(NS(=O)(=O)c2ccc3c(c2)oc(=O)n3C)c1 | 31 | . | / | .
O=C(Nc1sc2c(c1C(=O)O)CCCC2)c1cccs1 | . | . | . | .
O=C(/C=C/c1c(Cl)cccc1Cl)N1CCN(c2ncccn2)CC1 | . | . | -4.3 | .
Cc1ccc(C)c(NS(=O)(=O)c2cc(C(=O)NCCSC3CCCCC3)ccc2C)c1 | 40.6 | . | -4.53 | .
CCOc1cc(S(=O)(=O)N2CCC(Cc3ccccc3)CC2)c(OCC)cc1-n1cnnn1 | . | . | . | .
SMILES | PostGolgi ctrl | Pyk2 oligo antag | Cav3 T inh | PostGolgi yeast
O=C(c1ccc(Br)o1)N1CCN(c2ccc3nnc(-c4ccccc4)n3n2)CC1 | . | / | 3.6 | .
COc1ccc(C2Nc3ccccc3C(=O)N2Cc2ccco2)cc1COc1ccc(F)cc1 (stereo not given) | / | . | -7 | /
Cc1cc(=S)n(-c2ccccc2)n1C | . | . | . | .
CC(=O)Nc1ccc(/C(C)=N/NC(=O)c2ccccc2Cl)cc1 | / | . | / | /
c1ccc(N2CCN(c3nc4ccccc4n4cnnc34)CC2)cc1 | . | / | . | .
COC(=O)c1ccccc1NC(=S)NC(=O)COc1ccccc1Cl | 31.4 | . | / | .
CCCC(=O)Nc1cc(-c2nnc(OC)c3ccccc23)ccc1N1CCCCC1 | 43 | / | / | .
COCCNC(=O)C(C#N)c1nc2ccccc2nc1N1CCCCCC1 (stereo not given) | . | . | / | .
CCOc1cc(CN2CCN(c3cccc(C(F)(F)F)c3)CC2)ccc1OC | . | . | -4.4 | .
Nc1c(Br)cc(Br)c(N2CCCC2=O)c1Br | . | . | . | .
O=C(CCC(=O)c1cccs1)OCC(=O)c1ccc(Cl)s1 | . | . | . | .
O=C(CSc1nnc(Cc2cccs2)n1-c1ccc(Cl)cc1)NCc1ccc2c(c1)OCO2 | . | . | -8.5 | .
CCOc1ccc(S(=O)(=O)Nc2cccc(Cl)c2)cc1 | / | . | -3.7 | /
COc1ccc(CNC(=O)C(c2ccc(C)o2)N(Cc2cccs2)C(=O)Cc2cccs2)cc1 (stereo not given) | / | . | -7.6 | /
Cc1cc(S(=O)(=O)Nc2ccc(F)cc2)c(C)s1 | . | . | . | .
Cc1ccc(CSc2nnc(-c3ccc4c(c3)OCO4)o2)cc1 | . | . | . | .
O=C(C1CCCN(S(=O)(=O)c2ccc(Cl)cc2)C1)N(Cc1cccs1)C1CC1 (stereo not given) | . | . | -5.6 | 94
C[C@@H](C(=O)NCCc1c[nH]c2ccccc12)[C@@H]1C[C@@]1(C)[C@@H](NC(=O)OCc1ccccc1)c1ccccc1 | / | / | . | /
CC(NC(=O)c1cccs1)c1n[nH]c(=S)n1C (stereo not given) | / | . | / | /
COc1ccccc1NC(=O)c1ccc(COc2ccccc2OC)o1 | . | . | . | .
Cc1n[nH]c(C)c1C(=O)CC1(O)C(=O)N(Cc2ccccc2)c2ccc(Br)cc21 (stereo not given) | 30.4 | . | . | .
NC(=O)CC(NC(=O)c1ccccc1)c1ccc(NCCc2ccc(Cl)cc2)c([N+](=O)[O-])c1 (stereo not given) | / | / | . | /
NC(=O)c1ccsc1NC(=O)c1cccs1 | / | / | . | /
Cc1cc(C)nc(NS(=O)(=O)c2ccc(NC(=S)NC(=O)C(C)C)cc2)n1 | / | . | . | /
Cc1c(NCc2cc(Cl)cc(Cl)c2O)c(=O)n(-c2ccccc2)n1C | . | . | . | .
SMILES | PostGolgi ctrl | Pyk2 oligo antag | Cav3 T inh | PostGolgi yeast
CC(=O)c1cnc2nc(C)nn2c1C | . | . | . | 32
Cc1c(NC(=O)N(C)C)c(=O)n(-c2ccccc2)n1C | / | . | . | /
Cc1ccc2nc3c(cc2c1)CN(Cc1ccco1)C(=NCC1CCCO1)S3 (stereo not given) | 43 | . | . | .
COC(=O)c1c(NC(=O)C2(C)Cc3ccccc3C(=O)O2)sc2c1CCCC2 (stereo not given) | . | . | . | .
COc1ccc(C2/C(=C(\O)c3cccc(OC)c3)C(=O)C(=O)N2c2ccccn2)cc1 (stereo not given) | . | . | . | .
CCCC(=O)C1=C(O)C(C(=O)OC)C(C)(C)CC1=NC(C)(C)C (stereo not given) | . | . | 4.1 | .
Cc1sc(NC(=O)c2cccs2)c(C(N)=O)c1C | 37 | . | . | .
Cc1ccnn2cc3c(=O)n(C)c(=O)n(C)c3c12 | . | / | / | .
Cc1cc(Nc2ccccc2)nc(-c2ccccc2O)n1 | 37 | . | / | .
O=C(NCCc1ccc(Cl)cc1)C1CCN(S(=O)(=O)N2CCCCC2)CC1 | . | . | . | .
Cc1ccc(/C=C/C2=NN(Cc3ccc(Cl)c(Cl)c3)C(=O)CC2)cc1 | 43.7 | . | . | .
Cc1noc(/C=C/c2ccco2)c1S(=O)(=O)N1CCC(C(=O)N2CCc3ccccc3C2)CC1 | 39 | . | / | .
O=C(CN1CCN(c2ccccn2)CC1)N1c2ccccc2Sc2ccc(C(F)(F)F)cc21 | 41 | . | -6.2 | .
O=C(CCCOc1ccc(Cl)cc1Cl)Nc1ccncc1 | 61 | . | . | .
